Measured values as given in PubChem BioAssay (NCATS).
Results filed as inconclusive are left out. Activity calls are given as the source filed them. The call rests on the fitted dose curve; in most records, active means well fitted inhibition curve with a large enough effect; inconclusive means small, poorly fitted or top-dose-only effect; inactive means flat fitted curve, though single readings scatter.

The compounds below were run against Aldehyde dehydrogenase, mitochondrial (Homo sapiens) (UniProt P05091) (assay: qHTS for Inhibitors of the Aldehyde Dehydrogenase Family (ALDH2) Primary screen (AID 2061308;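 further: plate controls were vehicle for no effect and reference inhibitor for full effect; nearly all actives have a fitted effect of over 55% in size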)). Details: ALDH2 enzyme inhibition qHTS, 1536-well; series mostly up to 56 µM; activity change, negative = inhibition: at the top concentration.

Structure (SMILES) | activity change, negative = inhibition | Potency
O=C(O)CC/C=C\C[C@H]1CO[C@@H](c2ccccc2Cl)O[C@H]1c1ccccc1O | 0.567% (inactive) | 
OC[C@H]1O[C@@H](OC[C@H]2O[C@@H](OC/C=C/c3ccccc3)[C@H](O)[C@@H](O)[C@@H]2O)[C@@H](O)[C@@H]1O | 11.2% [at 28 µM] (inactive) | 
C=C1C(=O)O[C@@H]2[C@H]3C(C)=CC(=O)C3=C(C)CC[C@@H]12 | 0.0705% (inactive) | 
C/C1=C\CCC(C)CCO[C@@H]2O[C@H](CO[C@@H]3OC[C@H](O)[C@H](O)[C@H]3OC1=O)[C@@H](O)[C@H](O)[C@H]2O (some centres undefined) | -2.54% [at 28 µM] (inactive) | 
COC1OC(OC)C(O)(CCC2(C)C(C)CCC3(C)C2CC(O)C(O)C32CO2)C1O (centres undefined) | 15.5% [at 28 µM] (inactive) | 
C[C@]12C[C@@H](O)[C@@H]3C[C@@]1(O[C@@H]1O[C@H](CO)[C@@H](O)[C@H](O)[C@H]1O)[C@]3(COC(=O)c1ccccc1)C(=O)O2 | 12.5% [at 28 µM] (inactive) | 
CC1(C)CCC[C@]2(C)C1CC=C(CO)[C@H]2CC/C(=C/CO)CO (some centres undefined) | 0.826% (inactive) | 
CC(C)=CCCC1(C)C=Cc2c(c(C)cc3c2[nH]c2ccccc23)O1 (centres undefined) | 1.46% (inactive) | 
C=C1C(=O)O[C@@H]2C[C@@]3(C)C[C@@H](O)C[C@H](C)C3=C[C@H]12 | 2.89% (inactive) | 
CC(C)(C)c1cc(CN2CCN(CC(O)c3ccc(Cl)cc3)CC2)cc(C(C)(C)C)c1O (centres undefined) | -6.21% (inactive) | 
CCN(CC)CCCCCCNc1cc(OC)cc2c(C)ccnc12 | -13.2% (inactive) | 
O=C(O)[C@H]1CCCC[C@H]1C(=O)N1CCc2ccccc2[C@H]1CN1C(=O)c2ccccc2C1=O | 2.45% (inactive) | 
Cc1ccc2c(c1)c1c(n2CCc2ccc(C)nc2)CCN(C)C1 |  | inactive
COc1ccc2nc(S(=O)(=O)Cc3ncc(C)c(OC)c3C)[nH]c2c1 | -6.78% (inactive) | 
